Tested on in the first assay: not listed separately
Kind of assay: probe aInhba binding on compound microarray – biochemical, small-molecule microarray, 635/667 nm fluorescence, primary screen (AID 1148).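 Also: score merges 667nm spot fluorescence with signal-to-noise for antibody binding to printed compounds.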 The conditions noted are these: higher = more signal.
As to `CCOC(=O)[C@H](CC(C)C)NC(=O)CCC1CC(OC(=O)NCc2ccc3c(c2)OCO3)CC2(CCCC(COC(=O)NCCOC)O2)O1` (stereo partly specified), the composite z-score was -0.0006.
On the same count and under the same terms, under `COc1ccc(OC[C@@H](CO)OC)cc1` stands -0.0962; under `COC(=O)[C@@H]1CC[C@H](C)[C@@H](c2ccc(C)cc2)N1C(=O)c1ccc(C=NOC[C@@H](O)[C@H]2O[C@@H]3OC(C)(C)O[C@@H]3[C@H]2O)cc1`, 0.31; under `CC(=O)OC[C@H]1O[C@H](CC=NO[C@@H](C)c2cn([C@H](CO)Cc3ccccc3)nn2)C=C[C@@H]1OC(C)=O`, -0.0963.
The compound `COC(=O)[C@H](C)NC(=O)CCC1CC(OC(=O)NCc2ccc3c(c2)OCO3)CC2(CCCC(COC(=O)NCCC(C)C)O2)O1` (stereo partly specified) showed a composite z-score of -0.224.

The target in another assay is Torsin-1A (Homo sapiens) (UniProt O14656). Kind of assay: TOR1A wild-type binding on microarray – cell lysate, small-molecule microarray, lysate, 635/667 nm, primary screen (AID 1149). The conditions noted are these: COS7 hTOR1A-WT lysate, 635 nm fluorescence, higher = more signal.
Sequence of Torsin-1A (Homo sapiens) (O14656 whole entry, looked up): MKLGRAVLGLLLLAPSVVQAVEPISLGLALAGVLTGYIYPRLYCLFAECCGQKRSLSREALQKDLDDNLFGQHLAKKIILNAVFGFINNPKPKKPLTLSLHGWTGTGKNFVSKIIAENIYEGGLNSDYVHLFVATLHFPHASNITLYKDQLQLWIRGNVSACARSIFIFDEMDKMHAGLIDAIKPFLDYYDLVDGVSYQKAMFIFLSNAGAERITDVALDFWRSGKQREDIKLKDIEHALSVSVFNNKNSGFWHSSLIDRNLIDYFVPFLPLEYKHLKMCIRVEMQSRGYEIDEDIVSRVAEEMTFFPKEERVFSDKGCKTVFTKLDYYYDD
On to `CCOC(=O)CCN1C(=O)[C@H]2[C@H]3[C@H](O)[C@H](O)CC(=NOCC=C(C)CCC=C(C)C)[C@H]3CC[C@H]2C1=O`, for which the composite z-score was 0.703.
In turn, `CCOC(=O)[C@H](Cc1ccccc1)NC(=O)CCC1CC(OC(=O)NCc2cccc3ccccc23)CC2(CCCC(COC(=O)NCCOc3ccccc3)O2)O1` (stereo partly specified) displayed a composite z-score of 0.0468.
The compound `CCOC(=O)[C@H](CC(C)C)NC(=O)CCC1CC(OC(=O)NCCc2ccc(F)cc2)CC2(CCCC(COC(=O)NCCCN3CCCC3=O)O2)O1` (stereo partly specified) gave a composite z-score of 1.66.
Compound `CC(=O)OC[C@H]1O[C@H](CC=NOC(C)CN2CCCCc3nc(C)c(C)cc32)C=C[C@@H]1OC(C)=O` (stereo partly specified) displayed a composite z-score of 3.43.
The same measure, in the same setting: the same measure for `C#CCCCON=C1[C@H]2CCn3c(=O)n([C@@H](CC)c4ccccc4)c(=O)n3[C@H]2[C@H](O)[C@@H]2O[C@H]12`: -0.0784.
`CO[C@H]1C[C@@H]2C[C@H](O)CC(CC(=O)O[C@@H](C=CCC(C)C)C[C@@H]3CC[C@H](C)[C@@H](C1)O3)O2` had a composite z-score of 0.778.
The compound `C=CC[C@@H]1C=C[C@H](ON=C[C@@H](NS(=O)(=O)c2ccc(C)cc2)[C@H](C)C=CCC(=O)OC)[C@@H](CO)O1` displayed a composite z-score of 0.359.
On to `CO[C@H]1COC(=O)CCC[C@H](C)[C@@H](OC)COC(=O)CC=C[C@@H]1C`, for which the composite z-score stood at 0.0956.
Same read-out and setting: under `O=C(NN=C1C[C@@H](O)[C@@H](O)[C@@H]2[C@@H]3C(=O)N(Cc4ccccc4)C(=O)[C@@H]3CC[C@H]12)OCc1ccccc1` stands 0.726; under `CCOC(=O)[C@H](CC(C)C)NC(=O)CCC1CC(OC(=O)NCCc2ccc(F)cc2)CC2(CCCC(COC(=O)NCc3cccc4ccccc34)O2)O1` (stereo partly specified), -0.169; under `CCN1C(=O)[C@H]2[C@H]3[C@H](O)[C@H](O)CC(=NOCC(C)C)[C@H]3CC[C@H]2C1=O`, -0.284.
In turn, `COC(OC)[C@@H](C)[C@H](OC)[C@@H](C)[C@H](OC)c1ccccc1` showed a composite z-score of 0.237.
Same read-out and setting: the same measure for `COC(=O)[C@H](C)NC(=O)CCC1CC(OC(=O)NCc2ccc3c(c2)OCO3)CC2(CCCC(COC(=O)NCc3ccccc3)O2)O1` (stereo partly specified): 0.283.
As to `CO[C@@H](C1CCCCC1)[C@@H](C)[C@H](OCc1cccc(Br)c1)[C@@H](C)CO`, the composite z-score was -0.0604.
Same read-out and setting: the same measure for `CC(C)CON=C1[C@H]2CCn3c(=O)n(C)c(=O)n3[C@H]2[C@H](O)[C@@H]2O[C@H]12`: 0.558.
Compound `C[C@]12CCC3c4ccc(OCC5CO5)cc4CCC3C1CC[C@@H]2O` (stereo partly specified) came in with a composite z-score of 0.114.
`CO[C@@H]1C=CCC(=O)N[C@@H](C)C(=O)OC[C@@H](OC)[C@H](C)C=CCC(=O)OC[C@H]1C` displayed a composite z-score of 2.58.
With `OC[C@H]1O[C@H](C#Cc2ccccc2)C=C[C@@H]1O`, the composite z-score is -0.339.
Turning to `CC(C)[C@@H](OCc1ccccc1)[C@H](C)C=NO[C@H](C)c1cn([C@@H]2COC[C@H]2O)nn1`, the composite z-score was determined as 1.4.
As for `CN1CCc2nc(-c3ccccc3)c(-c3ccccc3)cc2C1`, the composite z-score was 0.214.
In turn, `O=C1[C@H]2[C@H]3[C@H](O)[C@H](O)CC(=NOC[C@@H](O)COCc4ccco4)[C@@H]3CC[C@H]2C(=O)N1Cc1ccc2c(c1)OCO2` had a composite z-score of 3.38.
For the compound `CCOC(=O)[C@H](CC(C)C)NC(=O)CCC1CC(OC(=O)NCc2ccc3c(c2)OCO3)CC2(CCCC(COC(=O)NCCc3ccccc3OC)O2)O1` (stereo partly specified), the composite z-score is -0.0035.
As for `C[C@@H]1CC[C@H]2C(=O)OC(CN3C(=O)c4ccccc4C3=O)CN2[C@H]1c1ccc(Br)cc1` (stereo partly specified), the composite z-score was -0.0288.
As to `O=C1C=C[C@@H](O)[C@@H]2[C@@H]3C(=O)N(Cc4ccc5c(c4)OCO5)C(=O)[C@@H]3CC[C@@H]12`, the composite z-score was determined as 0.376.
Consider `COC(=O)[C@H](C)NC(=O)CCC1CC(OC(=O)NCc2cccc3ccccc23)CC2(CCCC(COC(=O)NCCCN3CCCC3=O)O2)O1` (stereo partly specified), for which the composite z-score came out at 0.519.
In turn, `CO[C@@H]1COC(=O)[C@H](COCc2ccccc2)NC(=O)CC=C[C@@H](C)[C@H](OC)COC(=O)[C@@H](C)NC(=O)CC=C[C@H]1C` registered a composite z-score of 1.53.
Turning to `CON=C(C)CCN1CCCCc2nc(C)c(C)cc21`, the composite z-score turned out to be 1.5.
`C#CCCCON=C1[C@H]2CCn3c(=O)n(Cc4cc5c(cc4Cl)OCO5)c(=O)n3[C@H]2[C@H](O)[C@@H]2O[C@H]12` yielded a composite z-score of 0.0703.
Same read-out and setting: the same measure for `C[C@H]1CC[C@H]2C(=O)N[C@H](Cc3ccccc3)C(=O)N2[C@@H]1c1ccccc1`: 0.345.
In turn, `CC(CCN1CCc2nc(-c3ccccc3)c(-c3ccccc3)cc2C1)=NO[C@H](C)c1cn([C@H](CO)Cc2ccccc2)nn1` showed a composite z-score of 0.824.
The compound `C#CCCCON=C1C[C@@H](O)[C@@H](O)[C@@H]2[C@@H]3C(=O)N(C[C@@H]4CCCO4)C(=O)[C@@H]3CC[C@@H]12` registered a composite z-score of 0.308.
As for `CCOC(=O)[C@H](CC(C)C)NC(=O)CCC1CC(OC(=O)NCc2ccc3c(c2)OCO3)CC2(CCCC(COC(=O)NCCOC)O2)O1` (stereo partly specified), the composite z-score was -0.0402.
For `COc1ccc(OC[C@@H](CO)OC)cc1`, the composite z-score stood at 0.373.
In the case of `COC(=O)[C@@H]1CC[C@H](C)[C@@H](c2ccc(C)cc2)N1C(=O)c1ccc(C=NOC[C@@H](O)[C@H]2O[C@@H]3OC(C)(C)O[C@@H]3[C@H]2O)cc1`, the composite z-score was 0.215.
`CC(=O)OC[C@H]1O[C@H](CC=NO[C@@H](C)c2cn([C@H](CO)Cc3ccccc3)nn2)C=C[C@@H]1OC(C)=O` showed a composite z-score of 0.542.
For the compound `COC(=O)[C@H](C)NC(=O)CCC1CC(OC(=O)NCc2ccc3c(c2)OCO3)CC2(CCCC(COC(=O)NCCC(C)C)O2)O1` (stereo partly specified), the composite z-score worked out at 0.245.

The values are drawn from PubChem BioAssay.
